Each structure is given as a SMILES string. Values without a mark were called inactive. Results filed as inconclusive are left out. Active and inactive are the calls of the source. Unless noted, calls come from the whole dose curve; as a rule, active = well fitted curve in the direction sought with a large enough effect in the repeat runs; inconclusive = weak or mixed curves; inactive = no such curve, though single readings can be large; an effect the other way counts as inactive or inconclusive.

Test [1] in a line: qHTS assay to identify small molecule phospholipidosis (PLD) inducers (AID 1259344; active = well fitted curve in the direction sought with a large enough effect; an effect the other way counts as inactive or inconclusive). The gist of the method:
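Phospholipidosis is scored by imaging LipidTOX-stained pits in HepG2 cells exposed to compound for 24 h at 37 C; pit counts and integrated intensities per well and per cell serve as outputs.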
On the technique in general: Quantitative high-throughput screening tests each substance at several concentrations.

Test [2] can be described thus: A CellTox Green Cytotoxicity Assay to monitor cytotoxicity in HepG2 cells - 8 hour (AID 1224890). Note: nearly all actives have a fitted effect of over 45% in size. The gist of the method: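 HepG2 cells, 600/well, preincubated 5 h with CellTox Green dye, then exposed to Tox21 compounds in DMSO at 37 C for up to 40 h. Dead-cell DNA fluorescence read at the indicated time point.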
A short description of test [3]: qHTS assay to identify small molecule antagonists of the androgen receptor (AR) signaling pathway using the MDA cell line in the presence of 0.5 nM R1881 - cell viability counter screen (AID 1259242). Note: nearly all actives have a fitted effect of over 45% in size. Note: potency is the fitted concentration of half-maximal effect. The gist of the method: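 MDA-kb2 cells (MMTV-luciferase, AR/GR responsive) were treated with compounds plus 0.5 nM R1881 (final) for 16 hr at 37C, 0% CO2. Viability was then read in the same wells as live-cell protease fluorescence (CellTiter-Fluor, 30 min).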

The target of test [4] is Androgen receptor (Homo sapiens) (UniProt P10275). The test is described as follows: qHTS assay to identify small molecule antagonists of the androgen receptor (AR) signaling pathway using the MDA cell line in the presence of 0.5 nM R1881 (AID 1259243). Note: nearly all actives have a fitted effect of over 50% in size. Note: potency is the fitted concentration of half-maximal effect. The gist of the method:
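MDA-kb2 cells (MMTV-luciferase, responsive to AR and GR) at 3,000/well, rested 5 h at 37C, 0% CO2, then given compounds plus 0.5 nM R1881 (final) for 16 hr. Luciferase read with ONE-Glo after 30 min at room temperature.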

Test [5] concerns the target Estrogen receptor (Homo sapiens) (UniProt P03372). The test is described as follows: qHTS assay to identify small molecule antagonists of the estrogen receptor alpha (ER-alpha) signaling pathway using the BG1 cell line in the presence of 0.1 nM 17-beta-estradiol (AID 1259244). Note: nearly all actives have a fitted effect of over 50% in size. Note: potency is the fitted concentration of half-maximal effect. The gist of the method:
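VM7Luc4E2 cells (endogenous full-length ER-alpha, 4×ERE-luciferase), kept 5 days in phenol red-free, charcoal-stripped FBS medium; 4,000 cells/well. Compounds added with 0.1 nM (final) 17beta-estradiol, 22 hr at 37C; luminescence read with ONE-Glo after 30 min.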

A short description of test [6]: qHTS assay to identify small molecule HDAC inhibitors (AID 1259364). Note: nearly all actives have a fitted effect of over 45% in size. Note: potency is the fitted concentration of half-maximal effect. The gist of the method: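 Wild-type HCT-116 cells, plated overnight at 37 C, exposed to compounds 2 hr at 37 C; luminogenic HDAC-Glo substrate then added 30 min at room temperature. Luminescence reports relative endogenous class I/II HDAC activity.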
Test [7] is described as follows: qHTS assay to identify small molecule agonists of the sonic hedgehog signaling (Shh) pathway - cell viability counter screen (AID 1259366). Note: nearly all actives have a fitted effect of over 50% in size. Note: potency is the fitted concentration of half-maximal effect. The gist of the method: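 Fluorescence from CellTiter-Fluor reports live cells in this counter screen. NIH/3T3-derived Gli1-Luc reporter cells receive test compounds for 24hr at 37C; reagent goes in at 23hr.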
Test [8] in a line: qHTS assay to identify small molecule antagonists of the sonic hedgehog signaling (Shh) pathway - cell viability counter screen (AID 1259367). Note: nearly all actives have a fitted effect of over 55% in size. Note: potency is the fitted concentration of half-maximal effect. The gist of the method: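 Cells: 3T3 Gli1-Luc, 2,000/well, 4 hr pre-incubation. Compounds in DMSO, then conditioned medium. Incubation 24 hr, 37C, 5% CO2. CellTiter-Fluor at 23 hr, 1 hr, fluorescence.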
The nature of test [9]: qHTS assay to identify small molecule agonists of the sonic hedgehog signaling (Shh) pathway (AID 1259368; calls by dose curve;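 note: NIH/3T3-derived 3T3Gli1-Luc cells carrying a stable Gli1-driven firefly luciferase reporter; series mostly up to about 92 µM; nearly all actives have a fitted effect of over 15% in size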). The gist of the method: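 NIH/3T3-derived 3T3Gli1-Luc cells with stably integrated Gli1-driven firefly luciferase, 2,000 cells/well, compounds added after 4 hr. Incubated 24 hr at 37C, 5% CO2; luminescence read after 30 min with luciferase reagent at room temperature.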

The nature of test [10]: qHTS assay to identify small molecule antagonists of the sonic hedgehog signaling (Shh) pathway (AID 1259369; calls by dose curve; note: nearly all actives have a fitted effect of over 45% in size). The gist of the method: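 NIH/3T3-derived Gli1-Luc reporter cells plated 4 h, dosed with compound, then stimulated with conditioned medium for 24 h at 37 C. Firefly luciferase luminescence read after 30 min with detection reagent at room temperature.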
Test [11] in a line: qHTS assay to identify small molecule agonists of the estrogen receptor beta (ER-beta) signaling pathway - cell viability counter screen (AID 1259380). Note: nearly all actives have a fitted effect of over 30% in size. Note: potency is the fitted concentration of half-maximal effect. The gist of the method: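 ER-beta-UAS-bla HEK293T cells in medium with 2% charcoal-stripped FBS, pre-incubated 6 hr, then treated 16 hr at 37C. Cytotoxicity read in the same wells by CellTiter-Glo luminescence after 30 min at room temperature.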

In test [12] the target is Androgen receptor (Homo sapiens) (UniProt P10275). The test is described as follows: qHTS assay to identify small molecule agonists of the androgen receptor (AR) signaling pathway in the presence of an antagonist (AID 1259381; calls by dose curve; note: nearly all actives have a fitted effect of over 15% in size). The gist of the method: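 MDA-kb2 cells carrying MMTV-luciferase (AR/GR responsive), 3,000 cells/well, co-treated with 3.0 uM nilutamide final. Compounds at 15 concentrations, 16 hr at 37C without CO2. Luciferase luminescence read after 30 min with ONE-Glo.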
Chain of Androgen receptor (Homo sapiens) (P10275 whole entry, looked up): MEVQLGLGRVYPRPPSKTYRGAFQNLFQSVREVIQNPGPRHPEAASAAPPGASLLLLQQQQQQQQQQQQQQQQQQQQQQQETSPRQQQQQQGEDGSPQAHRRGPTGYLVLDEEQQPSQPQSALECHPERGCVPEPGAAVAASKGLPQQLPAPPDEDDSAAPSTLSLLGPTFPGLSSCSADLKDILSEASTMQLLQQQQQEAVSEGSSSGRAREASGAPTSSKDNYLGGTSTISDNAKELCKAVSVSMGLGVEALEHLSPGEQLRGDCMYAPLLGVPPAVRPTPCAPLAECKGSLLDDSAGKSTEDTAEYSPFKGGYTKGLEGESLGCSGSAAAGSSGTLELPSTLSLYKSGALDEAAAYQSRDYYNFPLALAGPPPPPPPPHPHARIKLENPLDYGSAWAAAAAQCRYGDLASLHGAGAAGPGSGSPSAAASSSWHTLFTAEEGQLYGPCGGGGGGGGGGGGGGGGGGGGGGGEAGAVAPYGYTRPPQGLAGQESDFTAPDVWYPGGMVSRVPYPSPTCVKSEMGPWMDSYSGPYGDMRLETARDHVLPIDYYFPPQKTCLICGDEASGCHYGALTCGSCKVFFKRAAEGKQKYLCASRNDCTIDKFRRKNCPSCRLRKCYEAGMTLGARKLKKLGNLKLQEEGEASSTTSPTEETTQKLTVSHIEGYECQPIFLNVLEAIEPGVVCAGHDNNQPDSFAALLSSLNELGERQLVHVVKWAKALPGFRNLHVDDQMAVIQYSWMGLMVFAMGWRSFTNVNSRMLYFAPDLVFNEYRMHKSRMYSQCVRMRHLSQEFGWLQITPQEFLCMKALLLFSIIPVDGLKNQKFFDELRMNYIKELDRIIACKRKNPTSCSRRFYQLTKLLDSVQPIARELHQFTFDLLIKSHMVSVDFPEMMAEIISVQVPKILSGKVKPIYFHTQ

The nature of test [13]: qHTS assay to identify small molecule antagonists of the estrogen receptor alpha (ER-alpha) signaling pathway using the BG1 cell line in the presence of 0.1 nM 17-beta-estradiol - cell viability counter screen (AID 1259241). Note: nearly all actives have a fitted effect of over 40% in size. Note: potency is the fitted concentration of half-maximal effect. The gist of the method: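 CellTiter-Fluor read (30 min, 37C) on ER-alpha/ERE-luc VM7Luc4E2 cells; 22 hr compound treatment; agonist 0.1 nM E2 final; same-well multiplex.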

A short description of test [14]: qHTS assay to identify small molecule HDAC inhibitors - cell viability counter screen (AID 1259365). Note: nearly all actives have a fitted effect of over 50% in size. Note: potency is the fitted concentration of half-maximal effect. The gist of the method: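 To flag cytotoxic hits, 1,500 wild-type HCT-116 cells per well, plated the day before, receive test compounds for 2hr at 37 C before CellTiter-Glo reagent and a luminescence read.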
Test [15] in a line: qHTS assay to identify small molecule agonists of the androgen receptor (AR) signaling pathway in the presence of an antagonist - cell viability counter screen (AID 1259379). Note: nearly all actives have a fitted effect of over 25% in size. Note: potency is the fitted concentration of half-maximal effect. The gist of the method: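 MDA-kb2 cells (MMTV-luciferase, AR/GR), 3,000/well, 5 h attachment, then 3.0 µM nilutamide (final) and compounds at 15 concentrations. Viability by CellTiter-Fluor fluorescence after 16 h at 37 °C, 0% CO2, in the reporter wells.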

A short description of test [16]: A CellTox Green Cytotoxicity Assay to monitor cytotoxicity in HEK293 cells - 16 hour (AID 1224888). Note: nearly all actives have a fitted effect of over 35% in size. The gist of the method:
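HEK293 cells, 600/well, were preincubated 5 hours and then exposed to compounds at 37 C for up to 40 hours. A cell-impermeant cyanine dye staining dead-cell DNA was read by fluorescence at 0, 8, 16, 24, 32 and 40 h time points.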

The target in test [17] is Estrogen receptor beta (Homo sapiens) (UniProt Q92731). Nature of the test: qHTS assay to identify small molecule agonists of the estrogen receptor beta (ER-beta) signaling pathway (AID 1259377; active = well fitted activation curve with a large enough effect in the signal ratio in the repeat runs, not every such curve was filed as active; the % refers to the signal ratio). The gist of the method: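 Screening used GripTite ER-beta-UAS-bla cells held in 2% charcoal-stripped FBS medium. After overnight (16 hr) compound incubation at 37C, beta-lactamase activity was detected with a FRET substrate by fluorescence.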
Chain of Estrogen receptor beta (Homo sapiens) (Q92731 whole entry, looked up): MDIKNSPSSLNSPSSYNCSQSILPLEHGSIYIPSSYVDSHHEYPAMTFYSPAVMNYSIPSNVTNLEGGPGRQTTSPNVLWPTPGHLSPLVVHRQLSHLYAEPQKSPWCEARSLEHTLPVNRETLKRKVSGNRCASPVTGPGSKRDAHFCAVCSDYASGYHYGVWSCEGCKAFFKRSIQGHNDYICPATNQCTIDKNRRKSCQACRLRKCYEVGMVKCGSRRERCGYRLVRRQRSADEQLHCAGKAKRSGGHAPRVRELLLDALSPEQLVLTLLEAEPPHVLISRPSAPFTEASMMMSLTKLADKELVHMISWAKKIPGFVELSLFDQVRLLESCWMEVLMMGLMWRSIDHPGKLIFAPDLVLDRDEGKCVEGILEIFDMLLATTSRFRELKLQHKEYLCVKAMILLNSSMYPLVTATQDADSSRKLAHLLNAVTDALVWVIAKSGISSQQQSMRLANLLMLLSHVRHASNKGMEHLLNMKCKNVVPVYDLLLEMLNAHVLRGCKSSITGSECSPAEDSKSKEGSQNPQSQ

Test [18] shares this target. Nature of the test: qHTS assay to identify small molecule antagonists of the estrogen receptor beta (ER-beta) signaling pathway (AID 1259378; active = well fitted inhibition curve with a large enough effect in the signal ratio in the repeat runs, not every such curve was filed as active; the % refers to the signal ratio; note: potency is the fitted concentration of half-maximal effect). The gist of the method:
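Antagonist mode: compounds added to beta-lactamase reporter HEK293T ER-beta-UAS cells stimulated with E2 (1nM final), 16 hr at 37C. LiveBLAzer B/G FRET substrate, 2 hours room temperature, fluorescence read-out.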

Test [19] in a line: qHTS RealTime-Glo MT Cell Viability Assay in HepG2 cells - 0 hour (AID 1224889). Note: nearly all actives have a fitted effect of over 50% in size. The gist of the method: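 Luminescence read-out: viable HepG2 cells reduce a prosubstrate to a NanoLuc substrate, giving a signal proportional to live cell number. Reads taken at 0, 8, 16, 24, 32 and 40 h of compound exposure at 37 C.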

Chain of Estrogen receptor (Homo sapiens) (P03372 whole entry, looked up): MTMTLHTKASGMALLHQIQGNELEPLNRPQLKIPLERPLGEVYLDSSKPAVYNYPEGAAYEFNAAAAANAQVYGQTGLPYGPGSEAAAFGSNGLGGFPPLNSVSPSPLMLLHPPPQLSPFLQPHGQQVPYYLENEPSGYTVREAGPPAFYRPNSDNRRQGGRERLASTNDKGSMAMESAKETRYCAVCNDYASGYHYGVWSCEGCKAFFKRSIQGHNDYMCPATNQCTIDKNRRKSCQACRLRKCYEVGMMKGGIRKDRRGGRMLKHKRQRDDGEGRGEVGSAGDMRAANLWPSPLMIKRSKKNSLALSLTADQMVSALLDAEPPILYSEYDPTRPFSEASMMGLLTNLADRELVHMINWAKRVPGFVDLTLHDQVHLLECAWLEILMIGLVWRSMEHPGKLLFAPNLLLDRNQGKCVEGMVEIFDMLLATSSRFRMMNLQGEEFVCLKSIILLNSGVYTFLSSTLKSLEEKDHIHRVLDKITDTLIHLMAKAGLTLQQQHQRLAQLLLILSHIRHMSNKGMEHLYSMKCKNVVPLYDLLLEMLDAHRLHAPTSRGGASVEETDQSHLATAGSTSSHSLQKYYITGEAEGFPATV

Consider `C=CC[N@@+]12CC[C@@]34c5ccccc5N5/C=C6/[C@H]7C[C@H]8[C@@]9(CC[N@@+]8(CC=C)C/C7=C/CO)c7ccccc7N(/C=C(/[C@@H](C[C@@H]31)/C(=C\CO)C2)[C@H]54)[C@@H]69`, for which, in [1], the Potency result was “inactive”.
Take `Cc1ccc(C2OC[C@@H]3OC(c4ccc(C)cc4)O[C@H]([C@H](O)CO)[C@@H]3O2)cc1` (some centres not stated): the Potency result in test [2], in test [3], in [4], in test [5], in [6] and in test [7] was “inactive” in each case. Besides, the Potency entry in [8], in [9], in test [10], in [11] and in [12] was “inactive” throughout.
Consider `c1ccc2occc2c1`, for which the Potency result in test [2], in [13], in [3], in [1], in test [6] and in test [14] was “inactive” throughout. In addition, the Potency result in test [7], in [8], in test [9] and in [15] was “inactive” throughout. Moreover, the Potency in test [5] is 68.6 µM (active).
With `CCOC(=O)C1=NN(c2ccc(Cl)cc2Cl)C(C)(C(=O)OCC)C1` (configuration not stated), the Potency result in test [16], in test [2], in test [13], in test [3], in test [6] and in test [14] was “inactive” in each case. The Potency result in [7], in [8], in test [9], in test [15] and in test [12] was “inactive” throughout. Besides, in test [4], the Potency is 30.6 µM (active). Besides, the outcome in test [17] was inactive.
As for `COc1ccc(OC)c(N=Nc2c(O)ccc3ccccc23)c1`, the Potency entry in [16], in test [2], in test [9] and in [18] was “inactive” each time. Further, the Potency was 9.69 µM (active) in test [13]; 24.3 µM (active) in test [3]; 27.3 µM (active) in [6]; 24.3 µM (active) in test [14]; 13.7 µM (active) in test [7]; 13.7 µM (active) in test [8]. Moreover, the Potency in [15] was 24.3 µM (active). Also, in test [17], the compound was classed as inactive.
For `O=C1c2ccccc2C(=O)c2c(Cl)cccc21`, the Potency result in test [16], in [2], in test [13], in [3], in [5] and in test [7] was “inactive” throughout. The Potency result in [8], in [9], in test [10] and in test [12] was “inactive” throughout. Further, in test [11], the Potency was 32.4 µM (active).
Turning to `CC(C)c1ccc2sc3ccccc3c(=O)c2c1`, the Potency result in test [16], in test [19], in [2], in test [3], in test [7] and in [8] was “inactive” throughout. Also, the Potency entry in test [10], in [18] and in test [15] was “inactive” each time. In [6], the Potency is 1.72 µM (active). In addition, the outcome in [17] was inactive.
Regarding `O=C(NCc1ncc(C(F)(F)F)cc1Cl)c1c(Cl)cccc1Cl`, the Potency entry in test [16], in [19], in test [2], in test [13], in test [6] and in test [14] was “inactive” throughout. In addition, the Potency entry in test [7], in test [8], in test [9], in [10] and in [12] was “inactive” throughout. The Potency was 54.5 µM (active) in test [4], 17.2 µM (active) in test [15] and 43.3 µM (active) in test [11]. Further, in test [17], the compound was classed as inactive.
On to `O=C1[O][Bi][O]c2ccccc21`, for which the Potency entry in test [1] is “inactive”.
For the compound `CCCCCCCCCCCCN1CCCC1=O`, the Potency entry in test [19], in test [13], in [3], in [5], in test [6] and in test [14] was “inactive” throughout. For the same compound, the Potency entry in [8], in [9] and in test [10] was “inactive” each time. The Potency in test [18] and in [11] was 48.6 µM (active) in each case.

The record behind these values is PubChem BioAssay (Tox21).
